IL-1B inflam inh – inflammasome signaling inhibition, IL-1 beta readout | AID 743279 | activity change, % at 57.5 µM | THP-1 LPS/ATP IL-1B secretion, AlphaLISA, 16 h; stronger effect = lower value | hit rate 4.7% among 360,000; in the data active = activity change below about -50%; inconclusive = mostly about -30% to -49%; also: % is scaled to controls: 0 for no effect and ±100 for the full control effect
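THP-1 cells pretreated 1 hr with compounds (up to 57.5 uM final), then stimulated with LPS (250 ng/mL final) plus ATP (1.25 mM final); secreted IL-1B measured by AlphaLISA after 16 hr, decreased signal indicating inhibition.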
ASM inhibitor – inhibitors of human secretory acid sphingomyelinase | placental ASM, HMU-PC fluorogenic substrate, 60 min | hit rate 0.006% among 340,000 | P17405 | Potency, µM (doses to about 57.5 µM), for the others: at the top dose activity change, negative = inhibition, actives largely listed as inhibitors; also: potency is read from the fitted curve at half-maximal effect
Target sequence (P17405 47-631 limits assumed): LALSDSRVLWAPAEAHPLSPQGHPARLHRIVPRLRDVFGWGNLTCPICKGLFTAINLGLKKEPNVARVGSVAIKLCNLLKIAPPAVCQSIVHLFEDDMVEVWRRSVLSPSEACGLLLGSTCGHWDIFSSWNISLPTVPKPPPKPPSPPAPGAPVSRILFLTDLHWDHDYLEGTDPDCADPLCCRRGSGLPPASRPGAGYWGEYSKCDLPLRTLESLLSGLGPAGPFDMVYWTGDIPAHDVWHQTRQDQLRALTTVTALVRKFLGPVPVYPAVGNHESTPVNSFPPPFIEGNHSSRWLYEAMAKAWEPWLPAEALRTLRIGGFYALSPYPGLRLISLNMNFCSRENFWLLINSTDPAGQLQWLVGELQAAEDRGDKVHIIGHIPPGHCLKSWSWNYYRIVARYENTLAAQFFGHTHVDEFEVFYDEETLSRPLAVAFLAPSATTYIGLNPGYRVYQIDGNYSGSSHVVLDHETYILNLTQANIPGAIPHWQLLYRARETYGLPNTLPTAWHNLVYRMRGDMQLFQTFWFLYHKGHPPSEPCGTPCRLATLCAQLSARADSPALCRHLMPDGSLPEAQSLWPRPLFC
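Steps: dispense placental human ASM, pin compound, wait 10 min at room temperature, add HMU-PC0 substrate at 9 uM final, incubate 60 min at 37 °C, add stop solution raising pH to 10, read fluorescence.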
DT40 TDP1 CPT – DT40-hTDP1 cell growth loss with CPT; Potency, µM (series often up to 46.2 µM), for the others: at the highest dose activity change, negative = growth inhibition, usual class: inhibitors; hit rate 12% among 420,000; AID 686979; chicken DT40 Tdp1-/-;hTDP1 cells + 20 nM CPT, ATP luminescence, 48 h; also: potency is read from the fitted curve at half-maximal effect; % is scaled to controls: 0 for no effect and ±100 for the full control effect; nearly all actives have a fitted effect of over 55% in size
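Cell growth measured by CellTiter-Glo luminescence after a minimum 48 h, 37 C compound exposure with 20 nM CPT in Tdp1-knockout DT40 cells stably expressing hTDP1, seeded 400/well; qHTS titration format.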
TGFb SMAD3 inh – TGF-b pathway inhibition. HepG2 CAGA-GFP TGF-b/SMAD3 reporter, GFP fluorescence, 18 h; TGF-beta stimulated, 500 pg/mL final. Potency, µM (highest dose often 46.1 µM), inactives show at the highest dose activity, negative = inhibition, actives largely listed as inhibitors. hit rate 1.2% among 410,000; also: potency is read from the fitted curve at half-maximal effect; % is scaled to controls: 0 for no effect and ±100 for the full control effect; nearly all actives have a fitted effect of over 65% in size
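HEPG2 CAGA-GFP cells (1000/well, DMEM with 1% FBS) were pre-incubated 2 h at 37 degrees C, given compound by pin tool, then stimulated with TGF-beta at 500 pg/mL final for 18 h before per-cell GFP fluorescence imaging.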
DT40 TDP1 no CPT – qHTS for Inhibitors of human tyrosyl-DNA phosphodiesterase 1 (TDP1): qHTS in cells in absence of CPT. DT40 Tdp1-/- hTDP1 cells, no CPT, ATP luminescence, 48 h. Potency, µM (series often up to 46.2 µM), without a hit: top-dose activity change, negative = growth inhibition, usual class: inhibitors. hit rate 15% among 420,000; also: potency is read from the fitted curve at half-maximal effect; % is scaled to controls: 0 for no effect and ±100 for the full control effect; nearly all actives have a fitted effect of over 55% in size
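DT40 Tdp1-/-;hTDP1 cells, no CPT (DMSO vehicle only), 400 cells/well; compounds pin-transferred; ≥48 hr, 37 °C; CellTiter-Glo 30 min RT dark, luminescence read.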
HepG2 tox – counter-screen for TGF-b inhibitors: cytotoxicity in HepG2 cells. HepG2 CAGA-GFP viability, ATP luminescence, 18 h. Potency, µM (series often up to 46.1 µM), inactives show at the highest dose activity change, negative = cytotoxicity, hits mostly cytotoxic. hit rate 0.76% among 410,000; also: potency is read from the fitted curve at half-maximal effect
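HepG2 CAGA-GFP cells (1000/well, DMEM with 1% FBS) received compound, then TGF-beta at 500 pg/mL final, and were incubated 18 hours at 37 degrees C. Viability was read by CellTiter-Glo luminescence. Media-only wells were set as complete cell-killing and DMSO as no toxicity.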
Numbers without * were called inactive; i = inactive; ? = inconclusive; / = no result shown. An excerpt weighted towards active compounds, which were near 19% of everything screened. Unless noted, calls follow the shape of the dose curve; as a rule, active = well fitted curve in the direction sought with a large enough effect; inconclusive = small, poorly fitted or top-dose-only effect, or another doubt; inactive = no such curve, though single readings can be large; an effect the other way counts as inactive or inconclusive.

SMILES	IL-1B inflam inh	ASM inhibitor	DT40 TDP1 CPT	TGFb SMAD3 inh	DT40 TDP1 no CPT	HepG2 tox
Cc1ccc(NC(=O)COc2ccccc2)cc1S(=O)(=O)N1CCCCCC1	-20	-6%	?	?	29µM*	-32%
Cc1ccc(Sc2c([N+](=O)[O-])c(=O)n(C)c3ccccc23)cc1	3	-8%	15µM*	?	13µM*	-46%
COC(=O)C[C@H]1C[C@@H]2c3cc(NC(=O)CN(C)C)ccc3O[C@@H]2[C@H](CO)O1	22	/	-23%	0%	?	4%
O=C(c1cnn2c(C(F)(F)F)cc(-c3cccs3)nc12)N1CCN(Cc2ccccc2)CC1	?	22%	?	0%	15µM*	-2%
CCCCNC(=O)c1cc2c(=O)n(CC)c3ccccc3c2s1	-20	-5%	?	13%	23µM*	-14%
CCCCCCCC(=O)NC(Nc1ccc(S(N)(=O)=O)cc1)C(Cl)(Cl)Cl (stereo unspecified)	-21	-15%	?	?	21µM*	-32%
COc1ccc(C(=O)N2CC(=O)Nc3ccc(C)cc3C2c2ccccc2)cc1OC (stereo unspecified)	/	/	?	0%	?	-22%
COc1ccc(-n2c(C)cc(C(=O)Cn3c(NCCO)nc4ccccc43)c2C)cc1	42	-8%	?	-1%	21µM*	-18%
CCc1ccc(NCc2cc3cc4c(cc3n(CC(=O)Nc3ccc(Cl)cc3)c2=O)OCO4)cc1	/	/	/	-5%	/	-17%
O=C(CNC(=S)N(CCCN1CCOCC1)Cc1cccs1)NC1CCCCCCC1	-54*	3%	?	-26%	16µM*	-15%
O=C(c1ccc(COc2ccc(Br)cc2)o1)N1N=C(C(F)F)CC1(O)C(F)F (stereo unspecified)	?	-6%	?	-5%	?	-32%
Cc1c(-c2nc(N)nc(Nc3ccccc3)n2)oc2ccccc12	?	7%	?	?	16µM*	-17%
Cc1ccccc1CNCCCSc1ncccn1	15	1%	11%	0%	7%	11%
COc1ccc(-n2ncc(C(=O)N3CCN(C4CCCCC4)CC3)c2C2CCN(C(=O)OC(C)(C)C)CC2)cc1	/	/	?	?	21µM*	-36%
CC(=O)c1cc2c(s1)-c1cc(F)ccc1OC2	-8	i	4%	7.1µM*	-13%	-44%
O=C(NCc1ccc2c(c1)OCO2)c1c(-c2ccccc2)sc2ccccc12	27	-6%	?	?	?	-29%
COc1ccc2ccccc2c1CNCCN1CCOCC1	4	3%	-21%	-5%	-2%	-1%
CC(CNC(=O)c1cc(-c2ccccc2)n[nH]1)c1ccccc1 (stereo unspecified)	/	/	?	15%	?	-34%
CC1(c2ccccc2)CC(C)(C)N2C(=O)C3(C(C#N)=C(N)Oc4cc(O)ccc43)c3cccc1c32 (stereo unspecified)	-51*	-23%	?	?	?	-100%
O=C(Cn1cc(SCc2ccc(Cl)cc2)c2ccccc21)N1CCOCC1	0	-1%	?	?	21µM*	-25%
Cc1ccccc1NC(=O)c1c(C)oc2ccc(O)c(CN3CCN(C)CC3)c12	/	/	16µM*	-6%	?	-3%
Cc1nc2scc(C)n2c(=O)c1S(=O)(=O)N1CCN(c2ccc([N+](=O)[O-])cc2)CC1	0	-1%	-2%	8%	8%	-10%
Cc1ccc2c(=O)[nH]c(Nc3nc(C)cc(-c4ccccc4)n3)nc2c1	-21	0%	10µM*	20%	12µM*	-5%
Cc1ccc(N(CC(=O)NCCSc2nc3ccccc3s2)S(=O)(=O)c2ccccc2)c(C)c1	-9	-4%	?	?	26µM*	15%
Cc1ccc(-n2c(SCC(=O)Nc3cccc(Cl)c3)nc3n[nH]c(C)c3c2=N)cc1	/	/	8.2µM*	1.8µM*	7.3µM*	13µM*
SMILES	IL-1B inflam inh	ASM inhibitor	DT40 TDP1 CPT	TGFb SMAD3 inh	DT40 TDP1 no CPT	HepG2 tox
CC1(C)CC(=O)C(C2(O)C(=O)Nc3ccccc32)CO1 (stereo unspecified)	6	3%	19%	1%	-11%	-1%
COC(=O)c1nnn(-c2nonc2N)c1CN1CCCC1	4	0%	-4%	9%	9%	-2%
Cc1[nH]n(-c2ccccc2)c(=O)c1N=Nc1ccccc1O	124	-17%	0.52µM*	?	0.41µM*	-50%
CS(=O)(=O)c1ccc(-c2csc(-c3cccnc3)n2)cc1	-19	0%	5%	-4%	-28%	-22%
COc1cc(OC)c(N(C)S(=O)(=O)c2cccc(C(=O)NC3=NCCS3)c2)cc1Cl	-17	7%	23µM*	-1%	?	2%
Brc1ccc2ncnc(NCc3ccco3)c2c1	-9	-1%	21µM*	0%	18µM*	-22%
CCc1nn2c(=O)cc(COC(=O)Cc3ccccc3)nc2s1	/	/	?	-57%	1%	4%
COC(=O)c1cc(Cl)c(NC(=O)/C=C/c2ccc(OC)c(OC)c2)cc1OC	-3	131%	?	-9%	23µM*	-2%
CN1CCN(C(=O)c2cnn3c(C(F)(F)F)cc(-c4cccs4)nc23)CC1	-2	84%	6%	-12%	-30%	2%
CCc1nc2ccccc2c(C(=O)OCC(=O)N(CCOC)c2c(N)n(Cc3ccccc3)c(=O)[nH]c2=O)c1C	-8	4%	?	?	-30%	-20%
CCn1cc(C(=O)Nc2ccc(Cl)cc2Cl)cn1	-10	4%	-1%	-3%	-3%	5%
Cc1ccc(Cl)cc1NS(=O)(=O)Cc1ccccc1	-4	-6%	-2%	23%	-5%	-7%
CCC(=O)N1CCN(c2ccc(NC(=O)COc3cccc(C)c3C)cc2)CC1	19	-2%	?	1%	18µM*	4%
COc1ccc(OC)c2sc(NC(=O)CCSc3ccccc3)nc12	18	-11%	-35%	-8%	-26%	-9%
CCOc1ccc(NCc2nc3ccccc3n2CCOc2ccc(C)cc2)cc1	/	/	6.5µM*	?	8.2µM*	-29%
CCc1ccc(-n2c(CSc3nnnn3-c3ccccc3)nc3ccccc3c2=O)cc1	4	-2%	?	?	18µM*	8%
COc1ccc(-c2cc(C(=O)OCC(=O)N(C)C3CCS(=O)(=O)C3)c3ccccc3n2)cc1OC (stereo unspecified)	-62*	23%	?	-16%	?	-8%

Assay outcomes from PubChem.
